Out of some 94,000 compounds screened, about 6,200 (6.6%) were called active. Another 31% or so got no clear call; they are omitted. This excerpt belongs to a sample that is enriched for actives. Unmarked numbers belong to inactive results. Calls come from the whole dose curve; as a rule, active = well fitted inhibition curve with a large enough effect; inconclusive = small, poorly fitted or top-dose-only effect; inactive = flat fitted curve, though single readings scatter.
Assay: Cytotoxic Profiling in HEK 293 Cell Line of Diverse Libraries Using Quantitative High-Throughput Screening; note: nearly all actives have a fitted effect of over 60% in size
Conditions: HEK 293 viability, ATP luminescence (CellTiter-Glo), 48-72 h; series mostly up to 115 µM; activity change, negative = cytotoxicity: at the top concentration
How it was run: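 Read-out: CellTiter-Glo ATP luminescence. Cells: HEK 293, 250 cells/well. Exposure: 48 or 72 hr, 37 degree Celsius.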
% is set by controls: 0 for no effect and ±100 for the full control effect; potency is the fitted concentration of half-maximal effect.

| Compound | activity change, negative = cytotoxicity | outcome | Potency |
| --- | --- | --- | --- |
| Cc1ccccc1CN1CCCn2nc(C)c(-c3cccnc3N3CCOCC3)c21 | – | – | 70.8 µM (active) |
| O=C(NCC1CCOCC1)Nc1cccc(Cl)c1 | 10.7% | – | – |
| CC1(C(=O)NCc2ccc3c(c2)OCO3)CCc2cnc(NCc3ccccc3)nc21 (stereo not drawn) | – | – | 70.8 µM (active) |
| Cc1ccc(S(=O)(=O)N(C)CC2CCOCC2)cc1F | -30.7% | – | – |
| COc1ccc(CN2CCC3(CC(C(C)C)=NO3)C2)cc1 (stereo not drawn) | 3.43% [at 172 µM] | – | – |
| COc1ccc(O[C@H]2COCCN(Cc3nccn3C)C2)cc1 | -11.1% [at 172 µM] | – | – |
| CCOC(=O)[C@H]1[C@@H](O)C(=O)N(Cc2ccccc2)C12CCN([S+](C)(=O)[O-])CC2 | -4.69% | – | – |
| Cn1cnc(S(=O)(=O)N[C@@H]2CCOC[C@H]2Oc2ccc(C(N)=O)cc2)c1 | – | inactive | – |
| CCNC(=O)[C@@H]1CCCN1[C@@H](C(=O)NC)c1ccccc1OC | 2.6% [at 172 µM] | – | – |
| COCC(=O)Nc1nc2c(s1)C[C@@H]1[C@](C)(CO)[C@H](O)CC[C@@]1(C)[C@@H]2CC(=O)NCCN1CCOCC1 | 1.71% | – | – |
| C=CCN1CCN(C(=O)C2CCCN(C(=O)c3ccccc3)CCC(=O)NCC2)CC1 (stereo not drawn) | 4.32% | – | – |
| CC1=C[C@@H](CN2CCCC2)[C@H](C(C)C)C[C@H]1Cc1nnc(-c2ccc([N+](=O)[O-])cc2)o1 | – | – | 35.5 µM (active) |
| COc1cc(CNCc2ccc(C)c(F)c2F)ccc1OCC(O)CN1CCC(O)CC1 (stereo not drawn) | – | – | 17.8 µM (active) |
| CCOc1ccc(NC(=O)C2(Cc3cccnc3)CCCCC(=O)N2)cc1 (stereo not drawn) | -22.4% | – | – |
| CCCc1nc(NCC(c2ccccn2)N2CCOCC2)c2cnn(C)c2n1 (stereo not drawn) | -0.509% | – | – |
| COc1ccc(C)cc1NC(=O)Cn1nc2n(c1=O)CCCC2 | 1.29% | – | – |
| Cn1cccc1C(=O)N[C@H]1C[C@@H](C(=O)O)N(C(=O)CSCC(=O)N2C[C@@H](NC(=O)c3cccn3C)C[C@H]2C(=O)O)C1 | -0.641% | – | – |
| COc1cccc(-c2cc(C(=O)Nc3cccc(F)c3)c3cnn(C)c3n2)c1 | – | – | 44.7 µM (active) |
| COc1cccc(C(=O)N2CCC(N3C(=O)c4c(c(C)nn4-c4ccccc4)C3C)C2)c1 (stereo not drawn) | – | – | 35.5 µM (active) |
| Cn1ncc2c(C(=O)NCc3ccc4c(c3)OCO4)cc(-c3ccc(Cl)nc3)nc21 | -2.46% | – | – |
| COC(=O)CNC(=O)C1CCN(Cc2ccccc2-c2ccccc2F)CC1 | 0.145% | – | – |
| CCOc1ccc(C(=O)N2CCC(n3cc(-c4nc(C)no4)nn3)C2)cc1 (stereo not drawn) | 2.35% | – | – |
| CN(C)c1ccc2ncc(Nc3ccccc3F)n2n1 | – | – | 112 µM (active) |
| O=C1NC2(CCN(C(=O)c3ccccc3)C2)COc2ccccc21 (stereo not drawn) | – | – | 100 µM (active) |
| COc1ccc(C)cc1NC(=O)CN1C(=O)NC(c2ccccc2Cl)C2=C1COC2=O (stereo not drawn) | -10.9% | – | – |

| Compound | activity change, negative = cytotoxicity | outcome | Potency |
| --- | --- | --- | --- |
| O=C(NC1CCCN(c2ccc3nnc(C4CC4)n3n2)C1)c1ccc(Cl)nc1 (stereo not drawn) | -24.6% | – | – |
| CN(C)CCNC(=O)C[C@@H]1c2nc(NC(=O)c3ccc(C(C)(C)C)cc3)sc2C[C@@H]2[C@](C)(CO)[C@H](O)CC[C@]21C | – | – | 31.6 µM (active) |
| c1ccc(-c2nc(C3CCOCC3)nn2CC2COCCO2)cc1 (stereo not drawn) | 4.62% | – | – |
| CNC(=O)c1cc[nH]c1C1CCCN(C(=O)c2noc(C)c2Cn2cccn2)C1 (stereo not drawn) | -12.4% | – | – |
| CC(=O)N1CCCN(C(=O)c2cnc3c(c2)N(C(=O)Cc2ccc(C(C)C)cc2)CCC3)CC1 | -27.9% | – | – |
| O=C(CCC1CCN(C(=O)c2ccccc2F)CC1)Nc1cccc(Cl)c1 | – | – | 12.6 µM (active) |
| Cc1noc(C)c1[S+](=O)([O-])NC1CCN(Cc2cccc(-c3ccc(F)c(F)c3)c2)CC1 | – | – | 25.1 µM (active) |
| O=C1CCN(C(=O)C2CCN(C(=O)CCCc3ccccc3)CC2)CCCCCCN1 | -9.4% | – | – |
| Cc1ccccc1CN1CCc2ncc(C(=O)NCCOc3ccccc3)n2CC1 | – | – | 79.4 µM (active) |
| Cc1ccc(C2Cn3nnc(C(=O)N4CCN(C(=O)COc5cccc(C)c5)CC4)c3CO2)cc1 (stereo not drawn) | 11.9% | – | – |
| CN1CCC(N2CC[C@H](c3nc4ccccc4s3)C2)CC1 | – | – | 31.6 µM (active) |
| CCOc1ccc(NC(=O)Cn2nc3n(c2=O)CCN(Cc2ccccc2C)C3=O)cc1 | -10.7% | – | – |
| OCc1ccc(-c2cc(-c3cccnc3)c3cncn3c2)cc1 | -4.7% [at 172 µM] | – | – |
| CC(C)CCN1CCC2(CC1)C(=O)NCN2Cc1ccc(Cl)cc1 | 1.53% | – | – |
| Cc1ccc(C2Cn3cnc(C(=O)N4CCC(C(=O)NCc5cccc(Cl)c5)CC4)c3CO2)cc1 (stereo not drawn) | -16.9% | – | – |
| O=C(CCCc1ccccc1)NCCC1CCN(C(=O)Nc2cc(F)cc(F)c2)CC1 | -10.7% | – | – |
| CC(C)N1Cc2cc(C(=O)Nc3cccc4c3CCCC4)sc2C1 | – | – | 28.2 µM (active) |
| COCC1CCCCN1c1ccc(C(=O)NCCCc2ccccn2)cn1 (stereo not drawn) | -13.6% | – | – |
| Cc1nnc(-c2cc(-c3ccccc3)ccn2)n1CCc1ccccc1 | – | – | 89.1 µM (active) |
| O=C(Nc1ccccc1)N1CCN2C(=O)N(Cc3ccc(F)cc3)C[C@H]2C1 | -21.7% [at 172 µM] | – | – |
| COc1ccc(C(=O)N[C@@H]2CCC[C@@H]2C(=O)NCc2cccc(OC)c2)cc1 | -0.388% | – | – |
| CC1=Nc2cc(C(=O)NCc3ccc(C)cc3)ccc2Sc2ccc(Cl)cc21 | – | – | 31.6 µM (active) |
| CCC(CC)C(=O)N1CCC(N2CCCC(C(=O)NCc3ccccc3)C2)CC1 (stereo not drawn) | -6.43% | – | – |
| O=C(C1CCCN(c2ccnc3ccnn23)C1)N1CCCCC1 (stereo not drawn) | -26.9% [at 172 µM] | – | – |
| O=C(c1ccc2nnc(C3CC3)n2c1)N1CCOCC1 | 0.449% [at 172 µM] | – | – |

| Compound | activity change, negative = cytotoxicity | outcome | Potency |
| --- | --- | --- | --- |
| COc1ccc(-n2nc(C3CCN(Cc4ccccn4)CC3)[nH]c2=O)cc1 | – | – | 12.6 µM (active) |
| CCCS(=O)(=O)N1Cc2c(ncn2Cc2ccc(Cl)cc2)C[C@H]1C(=O)OC | – | inactive [at 172 µM] | – |
| O=[N+]([O-])c1cccc(-c2noc([C@@H]3C[C@@H](O)CN3Cc3cccnc3)n2)c1 | -20% [at 172 µM] | – | – |
| O=C1CC(c2ccccc2)N(C(=O)C2CC2)CCCN(C(=O)Cc2cccc(F)c2)CCN1 (stereo not drawn) | 2.27% | – | – |
| COc1ccc(-c2cccc(C(=O)NCc3cccc(Cl)c3)c2)nn1 | – | – | 79.4 µM (active) |
| Cc1ccc([S+](=O)([O-])N2CCC3(CC2)CC(=O)N(c2ccccc2)c2ccccc2O3)cc1 | – | – | 25.1 µM (active) |
| CCCc1sc(NC(=O)C[C@H]2NC(=O)c3ccccc3NC2=O)nc1C(=O)OC | -32.3% | – | – |
| CNC(=O)c1cc(C2CC2)nc2c1c(C1CCN(C(=O)C(C)C)C1)nn2C (stereo not drawn) | -22% | – | – |
| O=C(C1CC=CC1)N1CCC2(CC1)NCCc1c2[nH]c2ccccc12 | – | – | 39.8 µM (active) |
| COc1ccccc1Nc1ccnc(N2CCC(C(=O)NCc3cccc(Cl)c3)CC2)n1 | – | – | 39.8 µM (active) |
| Cc1nc(CCNS(=O)(=O)c2cccnc2)no1 | -4.92% | – | – |
| CCC(=O)N1CCC2(CC1)CC(N1CCN(CC(C)C)CC1)CCO2 (stereo not drawn) | -2.2% | – | – |
| COCCn1ccc2c(NC(=O)Cn3nc4c(cc3=O)CCCC4)cccc21 | -23.3% | – | – |
| COc1ccccc1C(O)c1nc(Nc2ccc(C(F)(F)F)cc2)n[nH]1 (stereo not drawn) | – | – | 89.1 µM (active) |
| CC(C)CN1CCOC[C@H](Oc2ccc(S(C)(=O)=O)cc2)C1 | -15.6% [at 172 µM] | – | – |
| Cc1c(C(=O)N2CCn3nc(CO)cc3C2)cnc2cc(=O)[nH]n12 | -28.9% | – | – |
| COC(=O)C1=CN(CC(=O)Nc2cccc(OC)c2)S(=O)(=O)N=C1C | -21.2% | – | – |
| CCOc1ccc2c(n1)CCN(C(=O)Nc1ccc(OC)cc1C)C2 | – | inactive | – |
| O=C(Cc1cccc(F)c1)N1CCCC(Cc2nncn2-c2ccccc2)C1 (stereo not drawn) | -7.97% | – | – |
| CC(=O)N1CCN(C(=O)C[C@@H]2c3nc(NC(=O)c4cccs4)sc3C[C@@H]3[C@](C)(CO)[C@H](O)CC[C@]32C)CC1 | 2.61% | – | – |
| COc1cccc(CN2CCC(N3C(=O)c4c(c(C)nn4-c4ccccc4)C3C3CC3)CC2)c1 (stereo not drawn) | – | – | 35.5 µM (active) |
| O=C(c1cccs1)C1CCCN(C(=O)COc2ccc(F)cc2F)C1 (stereo not drawn) | – | inactive | – |
| CCOc1ccc(C(=O)N2CCCC(c3noc(COC)n3)C2)cc1 (stereo not drawn) | -5.23% | – | – |
| NCc1ccccc1-c1ccc(F)cc1 | -28.9% [at 172 µM] | – | – |
| O=C(NCc1ccncc1)C1CCN(C(=O)N2CC3CC(C2)[C@H]2CCCC(=O)N2C3)CC1 (stereo partly drawn) | 6.44% | – | – |

| Compound | activity change, negative = cytotoxicity | outcome | Potency |
| --- | --- | --- | --- |
| Cc1cccc(N2Cc3c(NCCCOC(C)C)ncnc3N(C)CC2=O)c1 | -4.64% | – | – |
| c1cc2c(cc1-c1n[nH]c(C3CCOCC3)n1)OCO2 | 4.32% | – | – |
| CN1CCN(C(=O)c2ccc3nnc(C(C)(C)C)n3c2)CC1 | – | inactive | – |
| NC(=O)CCNC(=O)C1=C[C@@H](NC(=O)Nc2ccccc2Br)[C@@H](O)[C@H](O)C1 | – | inactive | – |
| CC1CCN([C@@H]2[C@H](O)[C@H](CO)O[C@@H]2CNC(=O)Nc2ccccc2)CC1 | -8.97% [at 172 µM] | – | – |
| N#Cc1ccc(CN2CCCC3(COc4ccccc4[S+](=O)([O-])N3)C2)cc1 (stereo not drawn) | -25.4% | – | – |
| Cc1cc2nc3n(c(=O)c2n1CC(=O)Nc1cc(F)cc(F)c1)CCCC3 | 12.9% | – | – |
| O=C(c1cn2cc(-c3cccnc3)sc2n1)N1CCCCC1 | – | inactive | – |
| COCCc1noc(CC2CCOC3(CCN(C(=O)Nc4ccc5c(c4)OCCO5)CC3)C2)n1 (stereo not drawn) | -16.7% | – | – |
| CC(=O)c1cc(CN2CCN(c3nnc(C(F)(F)F)s3)CC2)cs1 | -31.2% | – | – |
| CN1C[C@H](NCc2nccn2C)CCC[C@@H](C(=O)NC2CC2)CC1=O | -8.8% [at 172 µM] | – | – |
| O=C(NCc1ccncc1)C1CC(=O)N(c2n[nH]c3cccc(F)c23)C1 (stereo not drawn) | -11% | – | – |
| COc1ccc(NC(=O)[C@@H]2C[C@@H](O)CN2C2CCN(C(=O)c3cccc(OC)c3)CC2)cc1 | -22.3% | – | – |
| Cc1cc(Cl)ccc1-c1ccc(CN)cc1 | – | – | 31.6 µM (active) |
| CC(C)CCN(C1CCOCC1)C1CCN(Cc2cccnc2)CC1 | -1.9% | – | – |
| COC(=O)[C@H](Cc1ccc(OC)cc1)NC(=O)[C@H]1CN(S(=O)(=O)c2ccccc2)CCN1C(C)=O | – | inactive | – |
| Cc1ccc(S(=O)(=O)N2CC[C@H](c3nnc(-c4ccccc4)o3)C2)cc1 | -21.2% [at 172 µM] | – | – |
| COCCN1C(=O)c2cccn2CC1CNC(=O)c1ccccc1F (stereo not drawn) | 4.36% | – | – |
| O=C(Nc1ccc(Cl)cc1)C1CCN(C(=O)c2ncn3c2COC(c2ccc(F)cc2)C3)CC1 (stereo not drawn) | -27.3% | – | – |
| O=c1c2ccccc2cnn1CCNC1CCC2(CCNCC2)CC1 | -8.73% | – | – |
| CC(=O)N1CCN(c2cc(-c3noc([C@@H]4CCCN4C4CCC4)n3)ccn2)CC1 | -23.6% [at 172 µM] | – | – |
| COc1ccc(Nc2ccc3c(n2)CN(Cc2ccccc2C)C(=O)CO3)cn1 | – | – | 100 µM (active) |
| COc1ccc(N2CC(COc3ccccc3)Oc3ncccc3[S+]2(=O)[O-])cc1 (stereo not drawn) | -26% [at 57.5 µM] | – | – |
